Source: PubChem BioAssay (National Center for Advancing Translational Sciences (NCATS))
TDP1 cell CPT: DT40-hTDP1 cell growth loss with CPT; Potency, µM (highest dose often 46.2 µM), without a hit: at the top dose activity change, negative = growth inhibition, actives largely listed as inhibitors; chicken DT40 Tdp1-/-;hTDP1 cells + 20 nM CPT, ATP luminescence, 48 h; 420,000 tested, 12% active; further: nearly all actives have a fitted effect of over 55% in size
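Chicken DT40 Tdp1-/- cells stably complemented with human TDP1 were seeded at 400 cells/well in medium containing 20 nM camptothecin, exposed to pin-transferred compounds, and grown at 37 °C for at least 48 hr. Viability was read as ATP luminescence.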
ELG1 repair inh: inhibitors of ELG1-dependent DNA repair in HEK293T cells. 330,000 tested, 2.3% active. HEK293T ELG1-luciferase reporter, luminescence, 16 h; DNA damage induced by 5-fluorouridine. Potency, µM (series often up to 46.1 µM), for inactives: at the top dose activity change, negative = inhibition, actives largely listed as inhibitors; further: nearly all actives have a fitted effect of over 55% in size
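In this reporter screen, reduction of luminescence relative to DMSO vehicle indicated activity. Compounds and 5-fluorouridine were added together to 2,000 cells per well, incubated for 16 hr at 37 °C, then developed with ONE-Glo.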
RORgamma inh: blocks mouse ROR gamma transcriptional activity; P51450; Drosophila S2 Gal4-RORgamma UAS-luciferase reporter, 20 h; Potency, µM (doses to about 53.6 µM), inactives show top-dose activity change, negative = inhibition, actives largely listed as inhibitors; 310,000 tested, 5.4% active; AID 2551; further: nearly all actives have a fitted effect of over 60% in size
Target sequence (P51450 whole entry, looked up, the tested form may be a part): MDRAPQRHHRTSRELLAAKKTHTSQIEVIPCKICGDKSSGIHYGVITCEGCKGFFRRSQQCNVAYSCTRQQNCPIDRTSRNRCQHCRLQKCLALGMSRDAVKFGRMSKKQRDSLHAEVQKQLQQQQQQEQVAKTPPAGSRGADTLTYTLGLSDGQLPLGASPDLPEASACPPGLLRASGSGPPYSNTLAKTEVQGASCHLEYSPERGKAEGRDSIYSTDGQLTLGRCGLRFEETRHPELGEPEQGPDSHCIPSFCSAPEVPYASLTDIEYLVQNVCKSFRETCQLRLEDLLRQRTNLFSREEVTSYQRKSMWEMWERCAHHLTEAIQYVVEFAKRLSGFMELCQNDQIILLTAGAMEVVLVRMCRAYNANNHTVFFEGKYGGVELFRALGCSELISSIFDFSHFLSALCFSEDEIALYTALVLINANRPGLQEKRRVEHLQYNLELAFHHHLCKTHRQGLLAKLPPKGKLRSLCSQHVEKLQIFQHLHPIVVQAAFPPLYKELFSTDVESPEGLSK
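Stably transfected Drosophila Schneider cells are the test system, with ROR gamma fused to Gal4 and luciferase under UAS control; luminescence is read after 20 hr of 700 uM copper sulfate induction at ambient temperature.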
TDP1 cell noCPT: qHTS for Inhibitors of human tyrosyl-DNA phosphodiesterase 1 (TDP1): qHTS in cells in absence of CPT. Potency, µM (highest dose often 46.2 µM), without a hit: top-dose activity change, negative = growth inhibition, hits mostly inhibitors. DT40 Tdp1-/- hTDP1 cells, no CPT, ATP luminescence, 48 h. AID 686978, 2013. 420,000 tested, 15% active; further: nearly all actives have a fitted effect of over 55% in size
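Seeded 400 DT40-hTDP1 cells/well (vehicle DMSO, no 20 nM CPT); pinned compounds; ≥48 hr at 37 °C; CellTiter-Glo luminescence as viability measure.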
ALOX12 inh: ALOX12 (human) lipoxygenase inhibition | P18054 | purified 12hLO, xylenol orange hydroperoxide absorbance | Potency, µM (highest dose often 108 µM), for the others: at the highest dose activity change, negative = inhibition, most hits filed as inhibitors | 580,000 tested, 1.1% active | AID 1671190
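Purified human 12hLO (150 nM final) in 25 mM Hepes, 0.01% Triton X-100, pH 7.0 was preincubated 15 min at room temperature with compound. Then 40 uM arachidonic acid was added, 30 min. Hydroperoxide was read by Fe-XO absorbance ratio 573/405 nm.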
Gal4-VP16 FLuc: counter-screen for ROR gamma inhibitors: Gal4-VP16 reporter. AID 2546. Drosophila S2 Gal4-VP16 UAS-luciferase, luminescence, 20 h. 310,000 tested, 3.5% active. Potency, µM (doses to about 53.6 µM), for inactives: at the top dose activity, negative = inhibition, most hits filed as inhibitors;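 further: Gal4-VP16 expression switched on by copper sulfate through the metallothionein promoter; nearly all actives have a fitted effect of over 50% in size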
Active calls of the source: *; ? = inconclusive; / = not tested or not shown; [ ] = dose if it differs, or a comment. The list is not random: actives were taken first. Their share in the collection is about 15%. The call rests on the fitted dose curve; in most records, active means well fitted curve in the direction sought with a large enough effect; inconclusive means small, poorly fitted or top-dose-only effect, or another doubt; inactive means no such curve, though single readings can be large; an effect the other way counts as inactive or inconclusive. On the % scale 0 is the no-effect control and ±100 the full control effect; potency means the concentration at half of the fitted maximal effect.

SMILES | TDP1 cell CPT | ELG1 repair inh | RORgamma inh | TDP1 cell noCPT | ALOX12 inh | Gal4-VP16 FLuc
CCNC(=O)c1ccc(CN(c2ccccc2)S(C)(=O)=O)cc1 | / | / | / | / | 40% | /
Cn1c(=O)c2c(nc(CN3CCc4ccccc4C3)n2Cc2ccccc2)n(C)c1=O | 23µM* | 16µM* | -30% | 15µM* | ? | -8%
CCOc1ccc(-c2nnc(N3CCCCC3)c3ccccc23)cc1 | 23µM* | ? | 11% | 16µM* | -46% | -8%
CC(=O)Nc1ccc(S(=O)(=O)Nc2ccc(Cc3ccncc3)cc2)cc1 | ? | -20% | ? | 9.2µM* | 7% | 10µM*
Cc1cnc(C)c(-c2ccc(F)c3c2OC(CNC(=O)/C=C/c2cccs2)C3)n1 (centres undefined) | ? | / | / | 21µM* | 6% | /
CCOC(=O)C1CCN(c2cc(C)nc3ccc(OC)cc23)CC1 | ? | ? | -24% | 16µM* | 4% | 1%
CCc1noc(C)c1C(=O)Nc1nc(-c2ccc(OC)cc2OC)cs1 | ? | ? | / | 16µM* | ? | /
COc1ccccc1CNn1c(-c2cccc(C)c2)nc2ccccc2c1=O | ? | ? | ? | ? | -2% | -8%
O=C(NC1CCN(c2cc(-c3cccs3)[nH]n2)C1)c1cc2ccccc2[nH]1 (centres undefined) | / | / | / | / | -4% | /
COc1ccc(NS(=O)(=O)c2ccc(C)c(C(=O)NCC(c3ccco3)N3CCCCC3)c2)cc1 (centres undefined) | ? | -1% | / | ? | 0% | /
COc1c(C)cccc1C(=O)Nc1ccc2oc(=O)ccc2c1 | / | / | / | / | -25% | /
COc1ccc(NC(=O)/C(C#N)=C\C=C\c2ccco2)cc1 | 8.2µM* | ? | -34% | 2.9µM* | ? | ?
O=C(Nc1ccc(-n2cccn2)c(F)c1)C1CCCN1C(=O)c1ccco1 (centres undefined) | / | / | / | / | 16% | /
CC(C)COc1ccc(C/C(N)=N/n2cnnc2)cc1 | 5.2µM* | ? | ? | 5.8µM* | 3% | ?
Cc1ccc(OCC(=O)Nc2cccc3ccc(C)nc23)c(C)c1 | ? | / | / | ? | -4% | /
COc1ccccc1CCn1cnc(Cc2ccccc2)c1C(C)C | 7.3µM* | / | / | 7.3µM* | -18% | /
COc1ccccc1CNC(=O)Cc1c(C)c2ccc(O)cc2oc1=O | / | / | / | / | 3% | /
COc1cc(-c2cc(C(=O)Nc3ccc(O)cc3)c3ccccc3n2)cc(OC)c1OC | 10µM* | 5.8µM* | 17% | ? | 45µM* | -13%
CCCCNCc1ccco1 | / | / | / | / | 2% | /
CCN(CC)CCNC(=O)Cn1nc(C)n2nc(-c3ccccc3)cc2c1=O | / | / | / | / | -17% | /
CCCCCOc1ccccc1CN1C(=O)C(=O)c2cc(C)ccc21 | 13µM* | / | / | 5.2µM* | -25% | /
CN(C)Cc1ccccc1C(O)(c1ccccc1)c1ccccc1 | 29µM* | -8% | 5% | ? | -12% | 5%
